# PMC7862700, “An all-to-all approach to the identification of sequence-specific readers for epigenetic DNA modifications on cytosine”
# Columns and labels:
# Assay in all cases: DAPPL (digital affinity profiling via proximity ligation, sequencing); 10 mM Tris-HCl pH 7.5, 50 mM NaCl, 1 mM DTT, 4% glycerol, room temperature, 30 min; GST-TFs on glutathione beads, 16-mer random dsDNA library, 0.1% formaldehyde crosslink after washing; high values mean tight binding
# HSF1 = HSF1 (Homo sapiens, UniProt Q00613 1-529); details: protein: recombinant; tags: N-terminal GST; chain copies: 3; dsDNA, one strand shown
# Summary of the method: (§1)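 After expression in yeast as GST fusions, human transcription factors were bound to glutathione beads, DNA-barcoded and mixed with a tag-only sample. The pools were incubated with 200 nmole of a 16-mer random double-stranded DNA library in Tris/NaCl/DTT/glycerol buffer (30 min, room temperature), washed and crosslinked with 0.1% formaldehyde. Proximity ligation with BsaI/T4 ligase ran for 1 h at 37 °C, before PCR amplification and sequencing on an Illumina NextSeq500. Binding signal is a hexamer's read frequency for a factor divided by its frequency for the tag-only sample.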
# ETV2 = molecular target: T1, ETV2 (Homo sapiens, UniProt O00321 1-342); details: protein: recombinant; tags: N-terminal GST; dsDNA, one strand shown
# T1 sequence: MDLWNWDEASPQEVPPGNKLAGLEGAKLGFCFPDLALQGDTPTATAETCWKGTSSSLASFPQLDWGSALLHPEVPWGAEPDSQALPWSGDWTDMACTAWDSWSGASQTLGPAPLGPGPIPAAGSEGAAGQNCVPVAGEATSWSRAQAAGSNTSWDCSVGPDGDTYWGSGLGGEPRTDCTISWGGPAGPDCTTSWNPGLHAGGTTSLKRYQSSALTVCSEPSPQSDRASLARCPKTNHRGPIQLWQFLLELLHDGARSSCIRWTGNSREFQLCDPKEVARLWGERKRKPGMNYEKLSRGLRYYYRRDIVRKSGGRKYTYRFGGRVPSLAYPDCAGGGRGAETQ
# Summary of the method: as §1
# CRX = CRX (Homo sapiens, UniProt O43186 1-299); details: protein: recombinant; tags: N-terminal GST; dsDNA, one strand shown
# Summary of the method: as §1
# ELF1 = ELF1 (Homo sapiens, UniProt P32519 1-619); details: protein: recombinant; tags: N-terminal GST; dsDNA, one strand shown
# Summary of the method: as §1
# EHF = molecular target: T2, EHF (Homo sapiens, UniProt Q9NZC4 1-300); details: protein: recombinant; tags: N-terminal GST; dsDNA, one strand shown
# T2 sequence: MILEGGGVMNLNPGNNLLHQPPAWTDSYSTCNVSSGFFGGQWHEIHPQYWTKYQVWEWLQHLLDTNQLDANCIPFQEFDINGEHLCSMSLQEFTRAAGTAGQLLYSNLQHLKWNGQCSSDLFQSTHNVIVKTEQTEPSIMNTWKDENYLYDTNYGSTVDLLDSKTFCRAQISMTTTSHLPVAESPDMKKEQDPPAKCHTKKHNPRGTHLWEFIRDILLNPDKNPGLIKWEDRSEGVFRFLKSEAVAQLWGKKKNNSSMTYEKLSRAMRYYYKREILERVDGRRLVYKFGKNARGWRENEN
# Summary of the method: as §1
# ELK3 = molecular target: T3, ELK3 (Homo sapiens, UniProt P41970 1-407); details: protein: recombinant; tags: N-terminal GST; dsDNA, one strand shown
# T3 sequence: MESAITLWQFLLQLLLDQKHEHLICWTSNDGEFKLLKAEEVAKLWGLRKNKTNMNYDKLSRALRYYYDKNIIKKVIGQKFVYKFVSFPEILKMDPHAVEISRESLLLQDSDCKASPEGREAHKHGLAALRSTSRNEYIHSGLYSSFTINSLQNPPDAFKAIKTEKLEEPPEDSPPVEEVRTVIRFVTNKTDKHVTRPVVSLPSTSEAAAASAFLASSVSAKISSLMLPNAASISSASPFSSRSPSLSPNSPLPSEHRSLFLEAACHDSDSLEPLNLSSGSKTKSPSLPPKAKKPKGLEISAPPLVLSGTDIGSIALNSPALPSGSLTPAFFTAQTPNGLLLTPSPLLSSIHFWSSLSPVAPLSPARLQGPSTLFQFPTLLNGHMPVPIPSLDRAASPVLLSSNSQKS
# Summary of the method: as §1
# ETV3L = molecular target: T4, ETV3L (Homo sapiens, UniProt Q6ZN32 1-361); details: protein: recombinant; tags: N-terminal GST; dsDNA, one strand shown
# T4 sequence: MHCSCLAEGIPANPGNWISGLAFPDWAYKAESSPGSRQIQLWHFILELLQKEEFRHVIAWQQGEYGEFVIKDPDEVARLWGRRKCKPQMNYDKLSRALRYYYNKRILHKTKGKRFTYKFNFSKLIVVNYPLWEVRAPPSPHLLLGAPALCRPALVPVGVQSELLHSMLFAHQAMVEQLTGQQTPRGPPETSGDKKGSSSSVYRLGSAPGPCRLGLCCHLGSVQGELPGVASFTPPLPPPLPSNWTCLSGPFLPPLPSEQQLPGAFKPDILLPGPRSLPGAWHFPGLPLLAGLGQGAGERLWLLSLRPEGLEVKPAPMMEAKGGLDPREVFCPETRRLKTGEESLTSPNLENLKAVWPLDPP
# Summary of the method: as §1
# ETS2 = molecular target: T5, ETS2 (Homo sapiens, UniProt P15036 1-469); details: protein: recombinant; tags: N-terminal GST; dsDNA, one strand shown
# T5 sequence: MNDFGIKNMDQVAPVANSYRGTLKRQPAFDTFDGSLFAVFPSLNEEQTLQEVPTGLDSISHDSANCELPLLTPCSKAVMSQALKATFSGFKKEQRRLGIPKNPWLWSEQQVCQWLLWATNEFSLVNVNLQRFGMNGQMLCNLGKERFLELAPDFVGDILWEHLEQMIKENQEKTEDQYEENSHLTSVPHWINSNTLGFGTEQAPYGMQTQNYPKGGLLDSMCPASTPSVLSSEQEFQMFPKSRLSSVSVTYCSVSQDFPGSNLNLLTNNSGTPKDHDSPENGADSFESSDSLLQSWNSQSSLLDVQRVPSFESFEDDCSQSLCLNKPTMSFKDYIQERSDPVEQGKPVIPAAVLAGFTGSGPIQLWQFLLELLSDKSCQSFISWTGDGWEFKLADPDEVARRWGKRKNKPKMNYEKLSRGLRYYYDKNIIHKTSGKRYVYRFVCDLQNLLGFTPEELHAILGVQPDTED
# Summary of the method: as §1
# SPDEF = molecular target: T6, SPDEF (Homo sapiens, UniProt O95238 1-335); details: protein: recombinant; tags: N-terminal GST; dsDNA, one strand shown
# T6 sequence: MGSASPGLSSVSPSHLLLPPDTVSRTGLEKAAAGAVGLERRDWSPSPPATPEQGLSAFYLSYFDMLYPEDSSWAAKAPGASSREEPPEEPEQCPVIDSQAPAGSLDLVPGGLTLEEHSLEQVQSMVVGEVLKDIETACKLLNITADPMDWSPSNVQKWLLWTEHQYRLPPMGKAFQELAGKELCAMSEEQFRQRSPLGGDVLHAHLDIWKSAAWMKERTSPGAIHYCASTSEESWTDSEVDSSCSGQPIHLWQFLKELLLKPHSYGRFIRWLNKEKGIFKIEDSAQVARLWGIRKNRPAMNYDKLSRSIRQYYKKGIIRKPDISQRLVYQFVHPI
# Summary of the method: as §1
# ETV7 = molecular target: T7, ETV7 (Homo sapiens, UniProt Q9Y603 1-341); details: protein: recombinant; tags: N-terminal GST; dsDNA, one strand shown
# T7 sequence: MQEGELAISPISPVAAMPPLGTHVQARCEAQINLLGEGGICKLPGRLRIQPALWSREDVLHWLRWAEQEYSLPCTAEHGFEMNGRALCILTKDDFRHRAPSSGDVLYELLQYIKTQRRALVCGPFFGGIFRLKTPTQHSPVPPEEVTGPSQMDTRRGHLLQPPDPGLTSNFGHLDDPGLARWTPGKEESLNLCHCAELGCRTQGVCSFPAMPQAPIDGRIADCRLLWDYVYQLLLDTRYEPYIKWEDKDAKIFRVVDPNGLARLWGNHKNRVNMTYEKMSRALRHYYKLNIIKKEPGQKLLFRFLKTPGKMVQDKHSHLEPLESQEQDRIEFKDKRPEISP
# Summary of the method: as §1
# ETV6 = ETV6 (Homo sapiens, UniProt P41212 1-452); details: protein: recombinant; tags: N-terminal GST; dsDNA, one strand shown
# Summary of the method: as §1
# HSF1, sequence (Q00613 whole entry, the tested form may be a part): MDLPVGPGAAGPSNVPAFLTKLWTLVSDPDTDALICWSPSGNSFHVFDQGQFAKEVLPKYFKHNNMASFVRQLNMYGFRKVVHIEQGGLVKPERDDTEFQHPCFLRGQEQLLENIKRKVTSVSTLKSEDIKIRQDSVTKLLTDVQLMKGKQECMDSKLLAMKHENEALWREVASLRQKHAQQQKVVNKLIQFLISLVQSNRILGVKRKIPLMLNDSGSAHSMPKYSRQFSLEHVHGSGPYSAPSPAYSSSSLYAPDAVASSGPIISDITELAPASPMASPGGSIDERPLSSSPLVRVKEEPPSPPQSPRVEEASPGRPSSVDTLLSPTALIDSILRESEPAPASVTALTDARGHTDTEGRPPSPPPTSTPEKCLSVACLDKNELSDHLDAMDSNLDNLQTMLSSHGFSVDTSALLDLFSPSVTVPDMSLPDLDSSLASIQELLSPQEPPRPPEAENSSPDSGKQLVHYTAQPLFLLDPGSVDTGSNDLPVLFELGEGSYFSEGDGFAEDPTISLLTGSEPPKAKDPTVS
# CRX, sequence (O43186 whole entry): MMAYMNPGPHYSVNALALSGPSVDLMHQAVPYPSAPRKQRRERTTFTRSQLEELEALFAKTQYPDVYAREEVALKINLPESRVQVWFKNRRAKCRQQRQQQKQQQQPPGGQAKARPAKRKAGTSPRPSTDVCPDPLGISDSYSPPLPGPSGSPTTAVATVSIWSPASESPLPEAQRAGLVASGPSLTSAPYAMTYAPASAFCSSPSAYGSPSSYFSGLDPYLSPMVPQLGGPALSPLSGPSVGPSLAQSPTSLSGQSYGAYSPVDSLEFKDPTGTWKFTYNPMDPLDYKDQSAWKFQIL
# ETV6, sequence (P41212 whole entry): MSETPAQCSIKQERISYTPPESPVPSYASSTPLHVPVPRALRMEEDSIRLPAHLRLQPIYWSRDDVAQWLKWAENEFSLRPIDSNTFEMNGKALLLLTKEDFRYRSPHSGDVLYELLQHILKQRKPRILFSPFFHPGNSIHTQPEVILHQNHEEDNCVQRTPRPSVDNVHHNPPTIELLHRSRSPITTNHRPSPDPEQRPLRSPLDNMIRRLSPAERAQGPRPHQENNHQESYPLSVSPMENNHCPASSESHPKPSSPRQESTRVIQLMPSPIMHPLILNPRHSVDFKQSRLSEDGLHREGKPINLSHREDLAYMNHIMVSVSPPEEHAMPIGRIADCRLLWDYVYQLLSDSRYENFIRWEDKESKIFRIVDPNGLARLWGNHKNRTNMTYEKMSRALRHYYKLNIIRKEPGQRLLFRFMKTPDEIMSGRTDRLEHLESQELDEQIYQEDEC
# ELF1, sequence (P32519 whole entry): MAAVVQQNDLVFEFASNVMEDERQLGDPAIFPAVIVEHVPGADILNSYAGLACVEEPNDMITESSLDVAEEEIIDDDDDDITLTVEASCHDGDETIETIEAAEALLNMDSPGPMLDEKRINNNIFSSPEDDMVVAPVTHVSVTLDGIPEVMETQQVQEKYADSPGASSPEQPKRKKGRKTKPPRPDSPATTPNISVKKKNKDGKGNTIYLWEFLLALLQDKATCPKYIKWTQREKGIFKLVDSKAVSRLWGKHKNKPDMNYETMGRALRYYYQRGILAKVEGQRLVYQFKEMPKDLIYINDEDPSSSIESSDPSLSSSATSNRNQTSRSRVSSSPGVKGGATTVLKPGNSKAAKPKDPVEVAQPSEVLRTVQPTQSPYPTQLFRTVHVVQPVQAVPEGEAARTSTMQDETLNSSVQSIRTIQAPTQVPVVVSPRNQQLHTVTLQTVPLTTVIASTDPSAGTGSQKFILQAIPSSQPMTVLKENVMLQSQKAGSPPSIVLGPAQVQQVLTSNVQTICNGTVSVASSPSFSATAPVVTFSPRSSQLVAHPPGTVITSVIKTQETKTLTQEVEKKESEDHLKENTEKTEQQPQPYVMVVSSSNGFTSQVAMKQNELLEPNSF
sequence,measurement,setting,value
CGAGAT,binding signal,HSF1,"1.52 fold enrichment (6-mer frequency, TF over GST control)"
same,binding signal,ETV2,"1.07 fold enrichment (6-mer frequency, TF over GST control)"
same,binding signal,CRX,"1.27 fold enrichment (6-mer frequency, TF over GST control)"
AGATTG,binding signal,HSF1,"1.01 fold enrichment (6-mer frequency, TF over GST control)"
same,binding signal,CRX,"1.06 fold enrichment (6-mer frequency, TF over GST control)"
GGCTTT,binding signal,ELF1,"1.04 fold enrichment (6-mer frequency, TF over GST control)"
same,binding signal,EHF,"1.05 fold enrichment (6-mer frequency, TF over GST control)"
same,binding signal,ELK3,"1.11 fold enrichment (6-mer frequency, TF over GST control)"
same,binding signal,HSF1,"1.11 fold enrichment (6-mer frequency, TF over GST control)"
same,binding signal,ETV2,"1.15 fold enrichment (6-mer frequency, TF over GST control)"
same,binding signal,CRX,"1.47 fold enrichment (6-mer frequency, TF over GST control)"
same,binding signal,ETV3L,"1.03 fold enrichment (6-mer frequency, TF over GST control)"
same,binding signal,ETS2,"1.03 fold enrichment (6-mer frequency, TF over GST control)"
same,binding signal,SPDEF,"1 fold enrichment (6-mer frequency, TF over GST control)"
same,binding signal,ETV7,"1.16 fold enrichment (6-mer frequency, TF over GST control)"
same,binding signal,ETV6,"1.06 fold enrichment (6-mer frequency, TF over GST control)"
GAGATT,binding signal,HSF1,"1.25 fold enrichment (6-mer frequency, TF over GST control)"
same,binding signal,CRX,"1.57 fold enrichment (6-mer frequency, TF over GST control)"
